# In all, about 360,000 compounds went through this assay and about 2,100 (0.58%) were called active.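 The calls were made as follows: active = inhibition above a per-plate cutoff, the mean of that plate's test compounds plus 3 SD (cut at about 27% in these data); inactive = the rest.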 Shown is part of a subset that was picked to be rich in actives.
# Molecular target: Muscarinic acetylcholine receptor M5 (Homo sapiens) (UniProt P08912)
# Experiment: human M5 muscarinic receptor antagonists, primary screen, CHO cells, Fluo-8 calcium fluorescence (AID 624040);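 also: 0% = acetylcholine EC80 with DMSO and 100% = DMSO without agonist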
# Conditions: CHO-hM5 cells, ACh EC80, at 3 µM, hits give high values
# Muscarinic acetylcholine receptor M5 (Homo sapiens), sequence (P08912 whole entry, looked up): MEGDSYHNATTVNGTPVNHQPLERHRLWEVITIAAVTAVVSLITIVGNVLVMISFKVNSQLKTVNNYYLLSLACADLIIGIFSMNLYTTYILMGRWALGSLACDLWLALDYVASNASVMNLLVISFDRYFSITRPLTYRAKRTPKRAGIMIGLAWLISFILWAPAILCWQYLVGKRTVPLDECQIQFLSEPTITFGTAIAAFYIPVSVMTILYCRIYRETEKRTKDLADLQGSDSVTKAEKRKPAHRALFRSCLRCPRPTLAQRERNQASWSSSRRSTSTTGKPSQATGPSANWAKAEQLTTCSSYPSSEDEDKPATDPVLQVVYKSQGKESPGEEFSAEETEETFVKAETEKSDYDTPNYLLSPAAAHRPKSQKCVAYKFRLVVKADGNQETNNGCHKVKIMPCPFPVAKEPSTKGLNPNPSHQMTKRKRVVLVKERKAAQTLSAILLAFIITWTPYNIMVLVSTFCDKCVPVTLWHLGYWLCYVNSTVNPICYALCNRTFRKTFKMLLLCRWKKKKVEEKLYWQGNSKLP
row,Compound,inhibition
1,CCCC(C)n1[nH]c(=O)c2c1NC(=O)CSC2c1ccc(OC)c(OC)c1 (stereo not given),7.43% (inactive)
2,COC1=CC=C2[C@H]3Cc4ccc(OC)c5c4[C@@]2(CCN3C)C1O5 (stereo not given in full),-5.74% (inactive)
3,O=C(Cc1ccccc1)N1CCN(C2CCCCCC2)CC1,0.09% (inactive)
4,COc1ccc(C2C=C(C)Oc3c2c(=O)oc2ccccc32)cc1OC (stereo not given),2.6% (inactive)
5,CCCCCCCCCCCCn1ccc(=N)cc1,33.9% (active)
6,CCn1cc(CN2CCCC(C(=O)c3cccc(C(F)(F)F)c3)C2)cn1 (stereo not given),12.4% (inactive)
7,CC1CCCN1CCC(C(N)=O)(c1ccccc1)c1ccccc1 (stereo not given),99.5% (active)
8,CC1CCCCN1Cc1cccnc1 (stereo not given),12.5% (inactive)
9,COC(=O)C[C@H]1CC[C@H]2NC[C@@H](O)COC[C@@H]2O1,7.66% (inactive)
10,O=c1c2ccccc2nc(/C=C/c2ccco2)n1-c1ccccc1O,3.76% (inactive)
11,CCCC[N+]1(C)C2CC(OC(=O)C(CO)c3ccccc3)CC1C1OC12 (stereo not given),73.3% (active)
12,Cc1ccc(-c2nn(CCC#N)cc2C(=O)O)cc1C,1.31% (inactive)
13,Cc1ncoc1C(=O)NCC1=C(c2cccc3ccccc23)C[C@@H]2CC[C@H]1N2Cc1ccco1,-3.17% (inactive)
14,CNC(=S)N/N=C1\C2CN3CCN(C2)CC1(c1ccccc1)C3,3.28% (inactive)
15,CC[N+]1(C)CCCC(OC(=O)C(O)(c2ccccc2)c2ccccc2)C1 (stereo not given),98.3% (active)
16,CCOC(=O)C1(c2ccccc2)CCN(CC(O)c2ccc(NC(C)=O)cc2)CC1 (stereo not given),11.2% (inactive)
17,Nc1ccc(C(=O)N/N=C2/CN3CCC2CC3)cc1,6.34% (inactive)
18,COc1ccc2c(c1O)-c1cccc3c1[C@@H](C2)N(C)CC3,-4.83% (inactive)
19,CC1C2Cn3c(nc4ccccc43)C1N(C)O2 (stereo not given),0.97% (inactive)
20,Oc1cc2c(cc1CN1CCN(c3ccccc3)CC1)OCO2,15.7% (inactive)

# Reference: PubChem BioAssay AID624040 (The Scripps Research Institute Molecular Screening Center, 2012)
